These results are taken from PubChem BioAssay.

The nature of test [1]: antimalarial activity against Dd2 strain (AID 2302;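 active = growth inhibition above 50% at the single 2 µM test dose, taken to imply half-maximal potency below 2 µM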;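 note: 0% = DMSO untreated growth and 100% = chloroquine plus artemisinin killed control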). To be noted: P. falciparum Dd2 in RBCs, LDH growth readout, 72 h; at 2 µM; stronger effect = higher value.
Test [2] can be described thus: human hepatoma cell viability loss – ATP luminescence, cytotoxicity control for P. falciparum antimalarial project, primary screen (AID 2303;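 active = inhibition above 50%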;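 note: 0% = DMSO wells and 100% = digitonin-killed cells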). The note with it: HepG2 viability, 24-48 h, at 10 µM, stronger effect = higher value.
Test [3] addresses L-lactate dehydrogenase (Plasmodium falciparum (isolate CDC / Honduras)) (UniProt Q27743). The test can be described thus: PfLDH activity inhibition – cell lysate, 3D7 strain, counter-screen for P. falciparum growth inhibition project (AID 2304).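 Note: 0% = vehicle and 100% = reference inhibitor.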 The note with it: P. falciparum 3D7 crude extract, LDH APAD/NBT absorbance; at 2 µM; stronger effect = higher value.
Test [4] is described as follows: inhibition of 3D7 malaria parasite growth – strain 3D7 (AID 2306).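 Note: 0% = DMSO wells and 100% = chloroquine plus artemisinin control wells.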 To be noted: P. falciparum 3D7 erythrocytic growth, LDH absorbance, 72 h; at 2 µM; stronger effect = higher value.
The target in test [5] is Calcium-dependent protein kinase 1 (Plasmodium falciparum (isolate 3D7)) (UniProt P62344). The test is described as follows: PfCDPK1 kinase inhibitors, biochemical, TCAMS library (AID 1159585; cut-off not given, nearly all actives have IC50 up to about 0.98 µM;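 note: inhibitors leave more ATP so luminescence rises with inhibition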). The note with it: recombinant PfCDPK1, Kinase-Glo ATP depletion luminescence.
Test [6] deals with Plasmodium falciparum protein kinase 6 (PK6, PF3D7_1337100) (UniProt Q8IDW1). The test is described as follows: PfPK6 kinase inhibitors, biochemical, TCAMS library (AID 1159586). The note with it: recombinant PfPK6, Kinase-Glo ATP depletion luminescence.
Test [7] addresses Protein kinase 7 (PK7), Plasmodium falciparum 3D7 (PF3D7_0213400) (UniProt Q7YTF7). The test is described as follows: inhibition of Plasmodium PK7 catalytic activity – biochemical, TCAMS antimalarial set, Kinase-Glo luminescence (AID 1159587). The note with it: recombinant PfPK7, Kinase-Glo ATP depletion luminescence.
Test [8] has as its target Calcium-dependent protein kinase 4 (Plasmodium falciparum (isolate 3D7)) (UniProt Q8IBS5). The test is described as follows: PfCDPK4 kinase inhibitors, biochemical, TCAMS library (AID 1159588; cut-off not given, nearly all actives have IC50 up to about 0.91 µM). The note with it: recombinant PfCDPK4, Kinase-Glo ATP depletion luminescence.

A number with no mark means an inactive call. For some of these results: Results with a measured potency or affinity are listed apart. Active and inactive are the calls of the source. Unless noted, the rule behind the calls is not given here.

L-lactate dehydrogenase (Plasmodium falciparum (isolate CDC / Honduras)), sequence (Q27743 whole entry, looked up): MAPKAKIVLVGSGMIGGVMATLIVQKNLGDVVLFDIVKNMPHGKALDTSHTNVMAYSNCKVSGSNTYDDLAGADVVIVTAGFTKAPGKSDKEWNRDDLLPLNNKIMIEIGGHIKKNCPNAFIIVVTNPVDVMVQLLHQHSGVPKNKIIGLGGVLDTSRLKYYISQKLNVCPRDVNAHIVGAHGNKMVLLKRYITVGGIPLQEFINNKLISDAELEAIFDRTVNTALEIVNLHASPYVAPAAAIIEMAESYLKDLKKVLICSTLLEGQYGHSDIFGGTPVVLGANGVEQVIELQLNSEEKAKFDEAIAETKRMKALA
Plasmodium falciparum protein kinase 6 (PK6, PF3D7_1337100), sequence (Q8IDW1 1-305): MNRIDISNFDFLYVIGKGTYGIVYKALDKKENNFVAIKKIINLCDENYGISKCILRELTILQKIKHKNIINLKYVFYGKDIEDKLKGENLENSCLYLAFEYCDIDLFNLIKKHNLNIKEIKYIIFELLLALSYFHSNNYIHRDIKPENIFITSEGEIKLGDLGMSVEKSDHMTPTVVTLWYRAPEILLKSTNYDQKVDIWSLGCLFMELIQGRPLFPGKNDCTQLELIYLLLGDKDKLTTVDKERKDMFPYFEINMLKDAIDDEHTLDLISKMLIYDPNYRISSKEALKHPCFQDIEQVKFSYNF
Calcium-dependent protein kinase 1 (Plasmodium falciparum (isolate 3D7)), sequence (P62344 whole entry, looked up): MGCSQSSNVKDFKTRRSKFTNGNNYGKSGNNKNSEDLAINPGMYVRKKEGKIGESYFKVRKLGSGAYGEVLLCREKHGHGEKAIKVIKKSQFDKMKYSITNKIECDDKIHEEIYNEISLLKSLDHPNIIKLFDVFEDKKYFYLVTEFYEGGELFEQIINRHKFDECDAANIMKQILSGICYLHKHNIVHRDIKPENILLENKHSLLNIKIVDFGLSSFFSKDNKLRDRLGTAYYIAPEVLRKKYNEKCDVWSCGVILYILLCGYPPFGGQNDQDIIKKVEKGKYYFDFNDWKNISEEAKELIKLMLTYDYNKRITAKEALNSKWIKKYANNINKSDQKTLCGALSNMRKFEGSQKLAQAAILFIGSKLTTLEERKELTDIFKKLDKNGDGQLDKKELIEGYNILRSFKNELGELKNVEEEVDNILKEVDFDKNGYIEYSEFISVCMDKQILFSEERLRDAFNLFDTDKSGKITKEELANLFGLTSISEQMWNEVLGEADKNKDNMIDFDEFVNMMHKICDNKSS
Calcium-dependent protein kinase 4 (Plasmodium falciparum (isolate 3D7)), sequence (Q8IBS5 whole entry, looked up): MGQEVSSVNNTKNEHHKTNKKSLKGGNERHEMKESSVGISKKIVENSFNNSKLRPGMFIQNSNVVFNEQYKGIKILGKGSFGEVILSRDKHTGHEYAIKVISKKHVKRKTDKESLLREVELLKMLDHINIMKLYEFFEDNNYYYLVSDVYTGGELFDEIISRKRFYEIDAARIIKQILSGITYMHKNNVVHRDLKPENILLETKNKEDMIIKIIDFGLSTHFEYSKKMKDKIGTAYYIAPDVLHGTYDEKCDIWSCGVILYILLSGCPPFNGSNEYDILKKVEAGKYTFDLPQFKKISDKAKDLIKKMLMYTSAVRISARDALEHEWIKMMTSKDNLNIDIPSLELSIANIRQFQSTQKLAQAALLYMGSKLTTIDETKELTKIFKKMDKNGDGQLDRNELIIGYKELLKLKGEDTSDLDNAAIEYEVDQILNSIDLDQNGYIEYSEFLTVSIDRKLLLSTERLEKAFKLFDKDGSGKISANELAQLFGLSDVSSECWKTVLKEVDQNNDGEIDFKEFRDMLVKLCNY
Protein kinase 7 (PK7), Plasmodium falciparum 3D7 (PF3D7_0213400), sequence (Q7YTF7 1-343): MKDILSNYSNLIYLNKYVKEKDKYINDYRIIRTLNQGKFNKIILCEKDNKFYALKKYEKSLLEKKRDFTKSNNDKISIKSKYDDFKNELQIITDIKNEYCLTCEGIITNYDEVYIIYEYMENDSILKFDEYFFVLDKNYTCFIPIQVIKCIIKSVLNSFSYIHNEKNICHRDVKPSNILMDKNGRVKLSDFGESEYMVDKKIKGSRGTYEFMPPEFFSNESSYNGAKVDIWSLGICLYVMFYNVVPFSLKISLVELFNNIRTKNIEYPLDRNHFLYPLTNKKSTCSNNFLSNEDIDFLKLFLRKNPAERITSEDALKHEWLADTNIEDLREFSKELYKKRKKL

Turning to `COCCN(C)c1ccc(C(=O)Nc2ccccc2)cc1NS(=O)(=O)Cc1ccccc1`, the growth inhibition is 47% in test [1] and 92% (active) in test [4]. Also, the figures for the inhibition in test [2] and in test [3] were 2% and -5%, respectively. For the same compound, the outcome in test [5], in test [6], in test [7] and in test [8] was inactive.

With `O=[N+]([O-])c1ccc2nc(Nc3ccc(Cl)c(Cl)c3)c(Nc3ccc(Cl)c(Cl)c3)nc2c1`, the growth inhibition in test [1] is 99% (active); in test [4], 101% (active). Besides, the inhibition in test [2] was 1%; in test [3] it was 3%. Besides, the result in test [5], in test [6], in test [7] and in test [8] was inactive.

Take `c1cc(CNCC2CCN(CC3CCCCC3)CC2)cc(-n2ccnc2)c1`: the growth inhibition is 99% (active) in test [1] and 102% (active) in test [4]. The inhibition is 18% in test [2] and -1% in test [3]. Besides, the outcome in test [5], in test [6], in test [7] and in test [8] was inactive.

As for `COc1cc(C(=O)N2N=C(c3c(-c4ccccc4)c4cc(Br)ccc4[nH]c3=O)CC2c2cccc([N+](=O)[O-])c2)cc(OC)c1OC` (stereo not given), the figures for the growth inhibition in test [1] and in test [4] were 95% (active) and 93% (active), respectively. Further, the values for the inhibition in test [2] and in test [3] were 1% and 4%, respectively. The outcome in test [5], in test [6], in test [7] and in test [8] was inactive.

Turning to `O=C(Nc1ccncc1)c1cc(C(=O)Nc2ccncc2)cc([N+](=O)[O-])c1`, the growth inhibition in test [1] was 50% (active); in test [4], 100% (active). In addition, the figures for the inhibition in test [2] and in test [3] were 1% and -3%, respectively. In addition, the result in test [5], in test [6], in test [7] and in test [8] was inactive.

`O=C(/C=C/c1ccc(C(F)(F)F)cc1)NCCCCCN1CCN(C(=O)Nc2ccc(Cl)cc2)CC1`: the growth inhibition in test [1] is -4%; in test [4], 88% (active). Besides, the figures for the inhibition in test [2] and in test [3] were 37% and -8%, respectively. Further, the outcome in test [5], in test [6], in test [7] and in test [8] was inactive.

Regarding `CCCCCCN1CCN(Cc2cccc(NC(=O)c3ccc(Cl)c(Cl)c3)c2)CC1`, the growth inhibition is 51% (active) in test [1] and 85% (active) in test [4]. Further, the results for the inhibition in test [2] and in test [3] were 31% and -4%, respectively. Further, the outcome in test [5], in test [6], in test [7] and in test [8] was inactive.

For the compound `O=C(Nc1nc2cc(S(=O)(=O)NCCc3cccc(F)c3)ccc2n1CCCn1ccnc1)c1ccc(Cl)cc1`, the figures for the growth inhibition in test [1] and in test [4] were 8% and 90% (active), respectively. For the same compound, the values for the inhibition in test [2] and in test [3] were -24% and 0%, respectively. Besides, the result in test [5], in test [6], in test [7] and in test [8] was inactive.

Consider `Cc1[nH]c(C)c(-c2ccc(OCCSc3ccncc3)cc2)c(=O)c1Br`, for which the growth inhibition in test [1] and in test [4] was 95% (active) throughout. In addition, the inhibition in test [2] and in test [3] was -6% throughout. Also, the result in test [5], in test [6], in test [7] and in test [8] was inactive.

For `Cc1cc(NN=Cc2ccccc2F)c2cccc(C)c2n1`, the growth inhibition in test [1] was 14%; in test [4], 102% (active). The inhibition in test [2] is 7%; in test [3], -2%. Moreover, the result in test [5], in test [6], in test [7] and in test [8] was inactive.

For the compound `COC(=O)c1ccc(N2CCN(CCCCNC(=O)c3ccc(NC(=O)c4ccc(Cl)cc4)cc3)CC2)c(OC)c1`, the values for the growth inhibition in test [1] and in test [4] were 1% and 82% (active), respectively. Besides, the inhibition was 11% in test [2] and 3% in test [3]. Also, the result in test [5], in test [6], in test [7] and in test [8] was inactive.

With `CC(C)c1ccc(CN2CCC(CNC(=O)c3cc(-c4cccc(C(F)(F)F)c4)cs3)C2)cc1` (stereo not given), the growth inhibition in test [1] was 60% (active); in test [4], 99% (active). Moreover, the inhibition in test [2] was 36%; in test [3], 5%. Further, the outcome in test [5], in test [6], in test [7] and in test [8] was inactive.

Consider `Cc1cccc2[nH]c(-c3ccc(-c4cccc(CNCCCN5CCCC5=O)c4)s3)nc12`, for which the results for the growth inhibition in test [1] and in test [4] were 26% and 101% (active), respectively. The inhibition is 14% in test [2] and -9% in test [3]. The result in test [5], in test [6], in test [7] and in test [8] was inactive.

In the case of `CC(C)N(CC(=O)c1ccc(O)c(C(=O)O)c1)Cc1ccccc1`, the results for the growth inhibition in test [1] and in test [4] were 26% and 97% (active), respectively. In addition, the inhibition in test [2] and in test [3] was -7% in each case. Further, the outcome in test [5], in test [6], in test [7] and in test [8] was inactive.

For `c1ccc2c(c1)ncn2-c1ccnc(Nc2ccncc2)n1`, the growth inhibition in test [1] was 80% (active); in test [4] it was 89% (active). In addition, the inhibition in test [2] is 0%; in test [3], -3%. The outcome in test [5], in test [6], in test [7] and in test [8] was inactive.

With `CN(C)CCN(C)Cc1ccc(-c2ccc(NC(=O)c3cccc(Cl)c3)cc2)cc1`, the growth inhibition in test [1] is 54% (active); in test [4] it was 94% (active). Further, the results for the inhibition in test [2] and in test [3] were 50% (active) and 1%, respectively. In addition, the result in test [5], in test [6], in test [7] and in test [8] was inactive.

As for `CC(C)NCc1ccc(-c2ccc(-c3nc4ccc(C(F)(F)F)cc4[nH]3)cc2)cc1`, the growth inhibition in test [1] is 98% (active); in test [4], 100% (active). Besides, the inhibition in test [2] was 16%; in test [3] it was 0%. The outcome in test [5], in test [6], in test [7] and in test [8] was inactive.

In the case of `O=C(/C=C/c1ccc(Cl)cc1Cl)NCCCCCN1CCC(c2c[nH]c3ccccc23)CC1`, the growth inhibition in test [1] was 9%; in test [4] it was 99% (active). In addition, the inhibition in test [2] is 95% (active); in test [3], 1%. Moreover, the outcome in test [5], in test [6], in test [7] and in test [8] was inactive.

Turning to `Cc1[nH]c(CNCCCNc2cc(=O)c3ccccc3[nH]2)c(Br)c1Br`, the figures for the growth inhibition in test [1] and in test [4] were 47% and 91% (active), respectively. Moreover, the inhibition is -3% in test [2] and 4% in test [3]. For the same compound, the outcome in test [5], in test [6], in test [7] and in test [8] was inactive.

Regarding `COc1ccc(C(C)Nc2nc(N)c3cc(OC)c(OC)cc3n2)cc1` (stereo not given), the growth inhibition in test [1] was 28%; in test [4], 101% (active). The inhibition was 23% in test [2] and -2% in test [3]. Further, the result in test [5], in test [6], in test [7] and in test [8] was inactive.
